Laboratory results as given in PubChem BioAssay (Tox21).
Records with an inconclusive call do not appear. The source made the active and inactive calls. Unless noted, the call rests on the fitted dose curve; in most records, active means well fitted curve in the direction sought with a large enough effect in the repeat runs; inconclusive means weak or mixed curves; inactive means no such curve, though single readings can be large; an effect the other way counts as inactive or inconclusive.

Tests used:
[1] = qHTS assay to identify small molecule antagonists of the estrogen related receptor (ERR) signaling pathway from Tox21 library - cell viability counter screen (AID 1224834); further: nearly all actives have a fitted effect of over 30% in size
Summary of the method: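 ERR reporter cells were plated 6 h before compound addition, then exposed to test compounds in DMSO for 17.5 h at 37 C. Viability was read as CellTiter-Fluor fluorescence after a 30-minute incubation at 37 C.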

[2] = target: Luciferin 4-monooxygenase (Photinus pyralis) (UniProt P08659); assay: qHTS assay to identify small molecule inhibitors of firefly luciferase (AID 1224835); further: nearly all actives have a fitted effect of over 25% in size
Luciferin 4-monooxygenase (Photinus pyralis), sequence (P08659 whole entry, looked up): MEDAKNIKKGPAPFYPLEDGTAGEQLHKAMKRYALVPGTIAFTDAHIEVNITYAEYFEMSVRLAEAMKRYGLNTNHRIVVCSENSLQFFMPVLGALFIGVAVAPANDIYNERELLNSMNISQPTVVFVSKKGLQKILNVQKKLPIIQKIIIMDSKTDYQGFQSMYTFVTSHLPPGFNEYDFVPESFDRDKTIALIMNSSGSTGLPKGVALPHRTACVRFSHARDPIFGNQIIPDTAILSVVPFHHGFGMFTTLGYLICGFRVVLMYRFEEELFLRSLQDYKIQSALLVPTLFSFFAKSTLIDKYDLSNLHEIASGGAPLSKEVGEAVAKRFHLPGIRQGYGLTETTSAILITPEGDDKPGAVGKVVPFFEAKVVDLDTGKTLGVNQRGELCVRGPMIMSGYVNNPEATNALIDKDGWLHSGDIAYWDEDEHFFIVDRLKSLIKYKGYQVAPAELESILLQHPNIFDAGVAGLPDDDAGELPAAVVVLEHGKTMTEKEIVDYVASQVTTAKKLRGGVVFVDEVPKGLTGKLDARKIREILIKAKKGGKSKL
Summary of the method: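 Inhibition of purified Photinus luciferase is measured by luminescence. Substrate levels (D-luciferin, ATP) sit at their KM values. Each compound is tested in a concentration series.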

[3] = qHTS assay to identify small molecule agonists of the constitutive androstane receptor (CAR) signaling pathway - cell viability counter screen (AID 1224836); further: nearly all actives have a fitted effect of over 45% in size
Summary of the method: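 Cells were seeded and incubated 4 hrs. Compounds were added across 15 concentrations together with PK11195 at 0.75 uM final. Plates were incubated 23 hrs at 37 C. CellTiter-Fluor was added and fluorescence measured.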

[4] = qHTS assay to identify small molecule antagonists of the constitutive androstane receptor (CAR) signaling pathway - cell viability counter screen (AID 1224837); further: nearly all actives have a fitted effect of over 45% in size
Summary of the method: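 HepG2 cells stably expressing hCAR and a CYP2B6-2.2kb reporter were plated and pre-incubated 4 hr at 37 C/5% CO2, then given compounds at 15 concentrations plus 50 nM CITCO (final). After 23 hr, viability was read by CellTiter-Fluor fluorescence.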

[5] = qHTS assay to identify small molecule antagonists of the estrogen related receptor signaling pathway with the pleiotropic PPARgamma coactivator (PGC) from Tox21 10K library - cell viability counter screen (AID 1224840; active means well fitted cell-killing curve with a large enough effect in the repeat runs, not every such curve was filed as active; further: nearly all actives have a fitted effect of over 40% in size)
Summary of the method: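 PGC/ERR cells were seeded at 2,000 cells/well and left 6 hours at 37 C/5% CO2 before pin-tool addition of compounds in DMSO. After 17.5 hours at 37 C, CellTiter-Fluor was added and fluorescence read 30 minutes later.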

[6] = qHTS assay to identify small molecule agonists of the hypoxia (HIF-1) signaling pathway - cell viability counter screen (AID 1224844; calls by dose curve; further: nearly all actives have a fitted effect of over 50% in size)
Summary of the method: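 HRE-bla ME-180 cells in medium with 0.5% dialyzed FBS were preincubated 5 hrs at 37C, exposed to compounds for 17 hrs, then viability was read as CellTiter-Glo luminescence after 30 min at room temperature, in the reporter wells.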

[7] = qHTS assay to identify small molecule agonists of H2AX (AID 1224845; active means well fitted activation curve with a large enough effect in the signal ratio in the repeat runs, not every such curve was filed as active; the % refers to the signal ratio)
Summary of the method: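 Phospho-H2AX Ser139 measured by HTRF (ex 320 nm; em 665 and 620 nm) after 24 hr antibody incubation. Compounds, 15 concentrations, 0.76% DMSO, were applied to CHO-K1 cells for 3hr at 37C before lysis.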

[8] = qHTS assay to identify small molecule agonists of the hypoxia (HIF-1) signaling pathway (AID 1224846; active means well fitted activation curve with a large enough effect in the signal ratio in the repeat runs, not every such curve was filed as active; the % refers to the signal ratio)
Summary of the method: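 HRE-bla ME-180 cells (beta-lactamase reporter under hypoxia response element) were plated at 2,000 cells/well in medium with 0.5% dialyzed FBS, rested 5 hrs, then given compounds in DMSO for 17 hrs at 37C, 5% CO2. Reporter induction was read with CCF4-AM FRET substrate.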

[9] = qHTS assay to identify small molecule agonists of H2AX - cell viability counter screen (AID 1224847; calls by dose curve; further: top concentration of the series differs between compounds; nearly all actives have a fitted effect of over 30% in size)
Summary of the method: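 Cytotoxicity counter screen in wild-type CHO-K1 cells: a 3 hr compound treatment at 37C across 15 concentrations, followed by CellTiter-Glo luminescence to gauge viable cells.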

[10] = qHTS RealTime-Glo MT Cell Viability Assay in HepG2 cells - 24 hour (AID 1224867); further: nearly all actives have a fitted effect of over 50% in size
Summary of the method: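 Cells + NanoLuc/prosubstrate dispensed (600 cells/well) → 5 h at 37 C/5% CO2 → compounds in DMSO transferred → 40 h incubation at 37 C, luminescence read at 0, 8, 16, 24, 32, 40 h.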

[11] = qHTS RealTime-Glo MT Cell Viability Assay in HEK293 cells - 32 hour (AID 1224868); further: top concentration of the series differs between compounds; nearly all actives have a fitted effect of over 50% in size
Summary of the method: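 Tox21 10K qHTS, HEK293, 600 cells/well, RealTime-Glo reagent co-dispensed with cells; 5 h preincubation, compound by pintool, 37 C, luminescence at 0–40 h.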

[12] = A CellTox Green Cytotoxicity Assay to monitor cytotoxicity in HEK293 cells - 0 hour (AID 1224869); further: nearly all actives have a fitted effect of over 50% in size
Summary of the method: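 HEK293 cells premixed with CellTox Green dye were seeded at 600 cells/well and left 5 h at 37 C/5% CO2 before pin transfer of 23 nL compound in DMSO. Fluorescence from dye bound to dead-cell DNA was read during 40 h treatment.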

[13] = qHTS RealTime-Glo MT Cell Viability Assay in HepG2 cells - 40 hour (AID 1224870); further: nearly all actives have a fitted effect of over 50% in size
Summary of the method: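 Real-time viability: cells seeded at 600 per well together with NanoLuc and cell-permeant prosubstrate, compounds added after 5 h incubation. Luminescence tracked at 0, 8, 16, 24, 32 and 40 h of exposure.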

[14] = target: Thyrotropin receptor (Homo sapiens) (UniProt P16473); assay: qHTS assay to identify small molecule agonists of the thyroid stimulating hormone receptor (TSHR) signaling pathway (AID 1224843; calls by dose curve; further: nearly all actives have a fitted effect of over 45% in size)
Thyrotropin receptor (Homo sapiens), sequence (P16473 whole entry, looked up): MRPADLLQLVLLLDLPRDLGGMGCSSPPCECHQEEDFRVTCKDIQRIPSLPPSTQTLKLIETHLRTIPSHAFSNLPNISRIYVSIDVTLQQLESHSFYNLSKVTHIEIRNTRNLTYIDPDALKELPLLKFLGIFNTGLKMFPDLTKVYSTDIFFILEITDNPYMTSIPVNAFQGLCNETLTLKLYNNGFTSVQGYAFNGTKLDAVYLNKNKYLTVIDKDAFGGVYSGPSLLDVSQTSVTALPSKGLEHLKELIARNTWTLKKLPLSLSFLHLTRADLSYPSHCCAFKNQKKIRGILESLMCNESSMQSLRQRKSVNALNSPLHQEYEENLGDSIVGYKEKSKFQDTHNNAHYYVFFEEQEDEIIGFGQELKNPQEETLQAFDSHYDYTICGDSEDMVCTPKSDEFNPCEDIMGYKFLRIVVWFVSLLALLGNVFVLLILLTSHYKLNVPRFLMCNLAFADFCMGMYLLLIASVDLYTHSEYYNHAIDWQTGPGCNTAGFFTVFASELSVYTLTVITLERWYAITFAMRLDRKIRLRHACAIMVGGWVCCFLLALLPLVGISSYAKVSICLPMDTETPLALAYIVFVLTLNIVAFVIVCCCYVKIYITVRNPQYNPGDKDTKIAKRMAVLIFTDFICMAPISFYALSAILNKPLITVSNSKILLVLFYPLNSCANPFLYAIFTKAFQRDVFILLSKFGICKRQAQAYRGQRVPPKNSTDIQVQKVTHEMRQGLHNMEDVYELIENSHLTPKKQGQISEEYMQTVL
Summary of the method: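 Screening of the Tox21 10K collection used HEK293 cells engineered with TSHR at 800 cells per well. After a 30-min room-temperature compound exposure, HTRF cAMP reagents were added and fluorescence recorded 1 h later.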

[15] = target: Nuclear receptor subfamily 1 group I member 3 (Homo sapiens) (UniProt Q14994); assay: qHTS assay to identify small molecule agonists of the constitutive androstane receptor (CAR) signaling pathway (AID 1224839);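 further: HepG2 cells stably carrying human CAR and a CYP2B6 luciferase reporter; nearly all actives have a fitted effect of over 15% in size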
Nuclear receptor subfamily 1 group I member 3 (Homo sapiens), sequence (Q14994 whole entry, looked up): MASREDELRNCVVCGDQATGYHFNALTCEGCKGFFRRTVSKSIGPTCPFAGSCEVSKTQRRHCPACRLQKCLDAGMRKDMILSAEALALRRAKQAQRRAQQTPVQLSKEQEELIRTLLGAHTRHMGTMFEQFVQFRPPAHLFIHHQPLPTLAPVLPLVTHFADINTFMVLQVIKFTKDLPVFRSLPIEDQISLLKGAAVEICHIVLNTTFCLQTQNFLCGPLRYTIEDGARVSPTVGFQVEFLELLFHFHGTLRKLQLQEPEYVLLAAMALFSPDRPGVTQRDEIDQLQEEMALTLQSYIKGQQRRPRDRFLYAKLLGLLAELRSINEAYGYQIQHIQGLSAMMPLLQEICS
Summary of the method: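 Cells were plated and incubated 4 hrs, then dosed with compounds at 15 concentrations. PK11195 was added to 0.75 uM final. After 24 hrs at 37 C, luciferase luminescence was measured.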

[16] = qHTS assay to identify small molecule agonists of the estrogen related receptor signaling pathway with the pleiotropic PPARgamma coactivator (PGC) from Tox21 10K library (AID 1224842); further: nearly all actives have a fitted effect of over 15% in size
Summary of the method: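 Luminescence from One-Glo (30 min, room temperature) measured after PGC/ERR cells had 18 h at 37 C with pinned compound (23 nL in DMSO). Cells had been seeded at 2,000 per well and pre-incubated 6 h.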

[17] = qHTS assay to identify small molecule antagonists of the estrogen related receptor (ERR) signaling pathway from Tox21 library (AID 1224848); further: nearly all actives have a fitted effect of over 50% in size
Summary of the method: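 Antagonist-mode screen of the Tox21 10K library in an NTP-provided ERR reporter cell line; 18 h compound exposure at 37 C, luminescence measured with ONE-Glo.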

[18] = qHTS assay to identify small molecule agonists of the estrogen related receptor (ERR) signaling pathway from Tox21 library (AID 1224849; calls by dose curve; further: nearly all actives have a fitted effect of over 15% in size); settings: ERR reporter cell line, ONE-Glo luciferase, 18 h; at 92.4 µM (top of the series) unless noted
Summary of the method: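 ERR reporter cell line (NTP) seeded, rested 6 h at 37 C/5% CO2, then pinned with Tox21 compounds in DMSO. After 18 h at 37 C, ONE-Glo luciferase luminescence was read following 30 min at room temperature.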
On the % scale 0 is the no-effect control and ±100 the full control effect.

CC(=O)C(=O)CC(C)C
inactive: Potency [1] | Potency [2] | Potency [3] | Potency [4] | Potency [5] | Potency [6] | Potency [7] | outcome [8] | Potency [9] | Potency [10] | Potency [11] | Potency [12] | Potency [13]

CCC(CO)(CO)CO
inactive: Potency [1] | Potency [2] | Potency [3] | Potency [4] | Potency [5] | Potency [14] | Potency [6] | Potency [7] | outcome [8] | Potency [9] | Potency [10] | Potency [11] | Potency [12] | Potency [13]

O=C(C(=O)c1ccco1)c1ccco1
inactive: Potency [1] | Potency [2] | Potency [3] | Potency [4] | Potency [15] | Potency [5] | Potency [6] | outcome [8] | Potency [9] | Potency [10] | Potency [12] | Potency [13]

COc1ccc(C(=O)NCc2ccc(OCCN(C)C)cc2)cc1OC
inactive: Potency [1] | Potency [2] | Potency [3] | Potency [4] | Potency [5] | Potency [16] | Potency [7] | outcome [8] | Potency [9] | Potency [17] | activity change, positive = activation [18] -0.159% [at 42.5 µM] | Potency [11] | Potency [12] | Potency [13]
